# Experimental data taken from PubChem BioAssay (NCATS).
# “And” between values parts separate entries of the source, which are not always exact repeats. Identical values can stand only once. Records with an inconclusive call do not appear. The source made the active and inactive calls. Unless noted, the call rests on the fitted dose curve.
# Tests used:
# [1] = biological target: Bile acid receptor (Homo sapiens) (UniProt Q96RI1); experiment: qHTS assay for small molecule antagonists of farnesoid X receptor signaling (AID 588526); further: on the % scale 0 is the no-effect control and ±100 the full control effect
# Chain of Bile acid receptor (Homo sapiens) (Q96RI1 whole entry, looked up): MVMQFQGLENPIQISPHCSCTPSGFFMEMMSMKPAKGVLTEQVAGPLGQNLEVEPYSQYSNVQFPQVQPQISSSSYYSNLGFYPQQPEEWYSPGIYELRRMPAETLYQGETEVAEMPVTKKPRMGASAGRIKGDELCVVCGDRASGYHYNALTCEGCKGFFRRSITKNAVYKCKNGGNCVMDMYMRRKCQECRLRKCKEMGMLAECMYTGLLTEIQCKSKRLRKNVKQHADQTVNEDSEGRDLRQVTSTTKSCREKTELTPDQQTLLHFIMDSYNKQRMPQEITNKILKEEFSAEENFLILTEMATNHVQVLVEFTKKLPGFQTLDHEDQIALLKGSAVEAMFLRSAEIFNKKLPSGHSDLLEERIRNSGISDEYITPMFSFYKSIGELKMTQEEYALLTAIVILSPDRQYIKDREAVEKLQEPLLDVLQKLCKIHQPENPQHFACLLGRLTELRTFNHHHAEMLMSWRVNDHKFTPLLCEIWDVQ
# Method in brief: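 Beta-lactamase reporter antagonist mode: HEK293T FXR-UAS-bla cells, titrated compound, CDCA stimulation, 16 h 37 C, CCF4 dye 2 h RT. Data normalized to CDCA 50 uM and DMSO; Hill-fit IC50.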
# [2] = biological target: Peroxisome proliferator-activated receptor delta (Homo sapiens) (UniProt Q03181); experiment: qHTS assay for small molecule agonists of peroxisome proliferator-activated receptor delta signaling (AID 588534);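 further: 0% = DMSO basal wells and 100% = positive control agonist at 10 µM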
# Chain of Peroxisome proliferator-activated receptor delta (Homo sapiens) (Q03181 whole entry, looked up): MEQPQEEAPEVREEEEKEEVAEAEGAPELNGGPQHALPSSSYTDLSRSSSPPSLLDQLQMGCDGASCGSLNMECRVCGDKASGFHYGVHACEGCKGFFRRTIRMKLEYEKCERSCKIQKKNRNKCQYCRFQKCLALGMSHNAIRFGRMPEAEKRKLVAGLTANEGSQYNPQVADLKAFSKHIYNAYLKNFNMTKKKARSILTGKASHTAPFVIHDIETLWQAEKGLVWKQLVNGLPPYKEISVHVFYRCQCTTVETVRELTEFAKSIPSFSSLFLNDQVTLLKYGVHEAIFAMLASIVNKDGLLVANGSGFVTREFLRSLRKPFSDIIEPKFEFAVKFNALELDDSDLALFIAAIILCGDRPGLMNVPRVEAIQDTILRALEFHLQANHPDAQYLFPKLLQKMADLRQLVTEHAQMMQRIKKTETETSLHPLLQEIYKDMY
# Method in brief: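 Titration series tested in agonist mode on beta-lactamase reporter cells; 18 hrs at 37 C after a 5 hr pre-incubation. Readout: CCF4 fluorescence, 2 hrs RT. Hill equation gives EC50 and maximal response.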
# [3] = qHTS assay for small molecule antagonists of peroxisome proliferator-activated receptor delta signaling (AID 588535; active means well fitted inhibition curve with a large enough effect in the signal ratio, with a control signal flat, not every such curve was filed as active; the % refers to the signal ratio;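 on max response: cells co-treated with a PPAR-delta agonist as stimulator during compound exposure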); conditions: HEK293T PPARd-UAS-bla, beta-lactamase FRET ratio, 18 h; 460 nm channel
# Method in brief: (§1)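 Antagonist-mode qHTS using GeneBLAzer PPAR-delta-UAS-bla HEK293T cells; compound exposure 18 hrs at 37 C over a titration. Ratiometric CCF4 fluorescence at 460/530 nm; concentration-response points fitted to the Hill equation.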
# [4] = biological target: Peroxisome proliferator-activated receptor delta (Homo sapiens) (UniProt Q03181); experiment: as above
# Method in brief: as §1
# [5] = biological target: Vitamin D3 receptor (Homo sapiens) (UniProt P11473); experiment: qHTS assay for small molecule agonists of vitamin D receptor signaling (AID 588543);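 further: 0% = DMSO basal and 100% = reference agonist control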
# Chain of Vitamin D3 receptor (Homo sapiens) (P11473 whole entry, looked up): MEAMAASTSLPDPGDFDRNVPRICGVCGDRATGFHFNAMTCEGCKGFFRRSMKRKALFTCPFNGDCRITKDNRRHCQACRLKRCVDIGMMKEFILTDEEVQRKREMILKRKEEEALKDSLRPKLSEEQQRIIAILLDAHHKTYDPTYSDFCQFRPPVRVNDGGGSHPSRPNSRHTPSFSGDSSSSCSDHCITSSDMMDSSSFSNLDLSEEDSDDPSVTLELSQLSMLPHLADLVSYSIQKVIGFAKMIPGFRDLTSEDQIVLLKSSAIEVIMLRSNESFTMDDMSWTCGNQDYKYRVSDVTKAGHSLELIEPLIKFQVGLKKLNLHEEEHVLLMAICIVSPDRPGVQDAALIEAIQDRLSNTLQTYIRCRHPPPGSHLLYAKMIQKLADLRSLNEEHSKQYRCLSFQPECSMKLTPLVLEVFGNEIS
# Method in brief: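 Measured: β-lactamase reporter activity (CCF4, 405 nm excitation, 460/530 nm emission) in HEK293T VDR-UAS-bla cells after 16 h compound exposure at 37 °C. Normalization against 50 nM 1α,25-dihydroxyvitamin D3 and DMSO; Hill-fit EC50.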
# [6] = qHTS assay for small molecule agonists of retinoid X receptor alpha signaling (AID 588544); conditions: HEK293T RXRa-UAS-bla, beta-lactamase reporter, 18 h; 530 nm emission;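 on activation: 0% = DMSO basal wells and 100% = reference agonist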
# [7] = biological target: Retinoic acid receptor RXR-alpha (Homo sapiens) (UniProt P19793); experiment: as above
# Chain of Retinoic acid receptor RXR-alpha (Homo sapiens) (P19793 whole entry, looked up): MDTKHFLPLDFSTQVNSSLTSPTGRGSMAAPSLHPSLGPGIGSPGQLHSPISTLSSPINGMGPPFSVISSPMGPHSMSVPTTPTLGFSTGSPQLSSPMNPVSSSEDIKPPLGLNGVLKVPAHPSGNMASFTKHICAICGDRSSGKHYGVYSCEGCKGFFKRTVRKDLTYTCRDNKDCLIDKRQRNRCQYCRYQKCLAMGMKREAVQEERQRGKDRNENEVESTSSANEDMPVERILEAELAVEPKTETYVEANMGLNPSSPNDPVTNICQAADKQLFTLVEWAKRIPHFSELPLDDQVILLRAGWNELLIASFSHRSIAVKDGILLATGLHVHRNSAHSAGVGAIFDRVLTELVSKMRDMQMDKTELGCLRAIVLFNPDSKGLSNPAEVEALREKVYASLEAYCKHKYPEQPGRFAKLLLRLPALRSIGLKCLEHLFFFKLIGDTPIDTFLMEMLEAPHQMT
# [8] = biological target: Thyroid hormone receptor beta (Homo sapiens) (UniProt P10828); experiment: qHTS assay for small molecule agonists of thyroid hormone receptor beta signaling (AID 588545);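 further: 0% = DMSO only and 100% = 10 nM T3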
# Chain of Thyroid hormone receptor beta (Homo sapiens) (P10828 whole entry, looked up): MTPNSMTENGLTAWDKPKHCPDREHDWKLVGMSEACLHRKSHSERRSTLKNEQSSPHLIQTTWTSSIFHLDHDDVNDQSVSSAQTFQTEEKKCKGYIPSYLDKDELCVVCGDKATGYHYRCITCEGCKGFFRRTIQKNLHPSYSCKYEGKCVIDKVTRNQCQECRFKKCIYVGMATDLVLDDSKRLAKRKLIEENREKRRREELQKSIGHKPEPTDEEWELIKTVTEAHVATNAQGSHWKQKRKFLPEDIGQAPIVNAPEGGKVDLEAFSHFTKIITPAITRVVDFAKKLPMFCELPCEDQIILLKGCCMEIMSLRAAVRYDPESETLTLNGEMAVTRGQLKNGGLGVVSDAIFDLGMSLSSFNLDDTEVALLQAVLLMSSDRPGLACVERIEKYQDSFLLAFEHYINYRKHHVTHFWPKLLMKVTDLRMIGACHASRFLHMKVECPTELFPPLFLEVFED
# Method in brief: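 Efficacy and EC50 values derive from Hill fits of qHTS titration data, normalized to 10 nM T3 and DMSO-only wells. HEK 293 reporter cells were stimulated for 18 hrs at 37 C, with beta-lactamase activity measured by CCF4 fluorescence.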
# [9] = qHTS assay for small molecule antagonists of retinoid X receptor alpha signaling (AID 588546; active means well fitted inhibition curve with a large enough effect in the signal ratio, with a control signal flat, not every such curve was filed as active; the % refers to the signal ratio; further: potency means the concentration at half of the fitted maximal effect;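 on max response: cells stimulated with 9-cis-retinoic acid as agonist; on the % scale 0 is the no-effect control and ±100 the full control effect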); conditions: HEK293T RXRa-UAS-bla, beta-lactamase ratio, antagonist mode; measured here: W530 green channel, cytotoxicity proxy
# Method in brief: (§2)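 Beta-lactamase reporter inhibition, read as CCF4 fluorescence ratio (ex 405, em 460/530 nm) after 2 h at RT. HEK293T UAS-bla cells, 2500/well, were stimulated with 9-cis-RA at 500 or 100 nM final alongside test compound for 18 h at 37 C.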
# [10] = biological target: Retinoic acid receptor RXR-alpha (Homo sapiens) (UniProt P19793); experiment: as above; conditions: HEK293T RXRa-UAS-bla, beta-lactamase ratio, antagonist mode
# Method in brief: as §2
# [11] = biological target: Thyroid hormone receptor beta (Homo sapiens) (UniProt P10828); experiment: qHTS assay for small molecule antagonists of thyroid hormone receptor beta signaling (AID 588547; active means well fitted inhibition curve with a large enough effect in the signal ratio, with a control signal flat, not every such curve was filed as active; the % refers to the signal ratio;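 further: cells stimulated with 0.4 nM T3 agonist during compound exposure; series mostly up to about 77 µM; on the % scale 0 is the no-effect control and ±100 the full control effect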); conditions: TR-UAS-bla HEK293, beta-lactamase ratio, antagonist mode, 18 h
# Method in brief: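 Inhibition of T3-driven (0.4nM final) beta-lactamase reporter activity was measured over 0.59 nM to 92 uM compound after 18 h at 37 C. The cells were GripTite HEK293 TR-UAS-bla in charcoal/dextran-stripped serum, with CCF4 ratio read-out and IC50 from Hill fits.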
# [12] = qHTS assay for small molecule activators of the nuclear factor-kappa B (NF-kB) signaling pathway (AID 651749; active means well fitted activation curve with a large enough effect in the signal ratio; the % refers to the signal ratio; further: series mostly up to about 77 µM; % of control where 0% means no effect); conditions: NF-kB-bla ME-180 cells, beta-lactamase FRET ratio, 16 h; activation: stronger effect = higher value
# Method in brief: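 FRET-based beta-lactamase detection in ME-180 cells reports NF-kB response-element-driven transcription following overnight (16 hr) compound treatment.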
# [13] = qHTS assay for environmental chemicals that activate the Aryl hydrocarbon Receptor (AhR) signaling pathway (AID 651777; active means well fitted curve in the direction sought with a large enough effect; an effect the other way counts as inactive or inconclusive; further: % of control where 0% means no effect; nearly all actives have a fitted effect of over 15% in size); conditions: 1A2-DRE human hepatoma cells, luciferase, 24 h; activation: stronger effect = higher value
# Method in brief: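 Luminescence read-out: One-Glo added for 30 min at RT after 24 hr compound treatment (37 C, 5% CO2) of human hepatoma cells expressing a DRE/CYP1A2 promoter–luciferase reporter; increased signal indicates AhR activation.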
# [14] = biological target: Peroxisome proliferator-activated receptor alpha (Homo sapiens) (UniProt Q07869); experiment: qHTS assay for small molecule agonists of the peroxisome proliferator-activated receptor alpha (PPARalpha) signaling pathway (AID 651778; active means well fitted curve in the direction sought with a large enough effect; an effect the other way counts as inactive or inconclusive; further: % of control where 0% means no effect); conditions: PathHunter PPARalpha complementation, chemiluminescence, 6 h; max response: stronger effect = higher value
# Chain of Peroxisome proliferator-activated receptor alpha (Homo sapiens) (Q07869 whole entry, looked up): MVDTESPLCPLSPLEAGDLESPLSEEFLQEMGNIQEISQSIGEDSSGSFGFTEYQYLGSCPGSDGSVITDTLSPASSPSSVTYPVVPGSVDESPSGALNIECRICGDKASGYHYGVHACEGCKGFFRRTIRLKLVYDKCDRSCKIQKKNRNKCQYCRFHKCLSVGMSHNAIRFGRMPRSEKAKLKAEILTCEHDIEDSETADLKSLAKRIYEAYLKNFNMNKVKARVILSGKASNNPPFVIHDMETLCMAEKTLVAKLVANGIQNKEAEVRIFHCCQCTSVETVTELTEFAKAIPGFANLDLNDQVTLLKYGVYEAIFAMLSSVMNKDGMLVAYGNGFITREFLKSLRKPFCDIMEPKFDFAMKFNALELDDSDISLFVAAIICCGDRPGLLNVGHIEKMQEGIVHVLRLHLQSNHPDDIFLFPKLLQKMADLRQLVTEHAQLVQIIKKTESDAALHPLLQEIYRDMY
# Method in brief: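 Chemiluminescence from complemented enzyme reported PPARalpha activation in cells after 6 hr of compound treatment at 37 C. The detection reagent was incubated for 60 min at room temperature, and compounds were scored as agonists.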
# [15] = qHTS assay for small molecule agonists of the antioxidant response element (ARE) signaling pathway measured by Nrf2-dependant transcriptional activity - cell viability counter screen (AID 720653; active means well fitted curve in the direction sought with a large enough effect in the repeat runs; an effect the other way counts as inactive or inconclusive; further: on the % scale 0 is the no-effect control and ±100 the full control effect); conditions: ARE-bla HepG2 viability, CellTiter-Glo ATP luminescence, 16 h; max response: stronger effect = lower value
# Method in brief: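 Cytotoxicity counter screen: intracellular ATP quantified by CellTiter-Glo luminescence in the same ARE-bla HepG2 plates, after 16 h compound exposure and a 2 h beta-lactamase substrate step.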
# [16] = qHTS assay for cell viability of HEK293 cells (AID 743288; active means well fitted curve in the direction sought with a large enough effect; an effect the other way counts as inactive or inconclusive; further: nearly all actives have a fitted effect of over 50% in size; further: potency means the concentration at half of the fitted maximal effect); conditions: ATP luminescence (CellTiter-Glo), 18 h; max response: stronger effect = lower value
# Method in brief: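 HEK293, 18 h, 37 C, ATP luminescence. Cells at 2,000/well were allowed at least 5 h to settle before dosing; CellTiter-Glo developed 30 min at RT.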
# [17] = qHTS assay for cell viability of the p53RE-bla HCT-116 cell line (AID 743292; active means well fitted curve in the direction sought with a large enough effect; an effect the other way counts as inactive or inconclusive; further: on the % scale 0 is the no-effect control and ±100 the full control effect; nearly all actives have a fitted effect of over 55% in size)
# Method in brief: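 Luminescent ATP quantitation (CellTiter-Glo) served as the viability read-out; reagent was added after 16 h compound exposure at 37 C and read after 30 min at room temperature. Cells: p53RE-bla HCT-116, 4,000 per well.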
# [18] = biological target: Bile acid receptor (Homo sapiens) (UniProt Q96RI1); experiment: qHTS assay for small molecule agonists of farnesoid X receptor signaling (AID 588527); conditions: HEK293T FXR-UAS-bla, beta-lactamase ratio, 16 h; activation: stronger effect = higher value;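 further: series mostly up to about 77 µM; 0% = vehicle basal and 100% = reference agonist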
# Method in brief: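 Read-out: beta-lactamase reporter fluorescence with CCF4 substrate in GeneBLAzer FXR-UAS-bla HEK293T cells, after 16 h compound exposure at 37 C. Response scaled between DMSO basal (0%) and chenodeoxycholic acid at 100 uM (100%).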
# [19] = biological target: Glucocorticoid receptor (Homo sapiens) (UniProt P04150); experiment: qHTS assay for small molecule agonists of glucocorticoid receptor signaling (AID 588532; active means well fitted curve in the direction sought with a large enough effect in the signal ratio, with a control signal flat; the % refers to the signal ratio;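 further: 100% = dexamethasone at 0.1 µM and 0% = DMSO only wells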); conditions: HeLa MMTV-bla, beta-lactamase ratio, agonist, 18 h; activation: stronger effect = higher value, percent of dexamethasone control, DMSO zero
# Chain of Glucocorticoid receptor (Homo sapiens) (P04150 whole entry, looked up): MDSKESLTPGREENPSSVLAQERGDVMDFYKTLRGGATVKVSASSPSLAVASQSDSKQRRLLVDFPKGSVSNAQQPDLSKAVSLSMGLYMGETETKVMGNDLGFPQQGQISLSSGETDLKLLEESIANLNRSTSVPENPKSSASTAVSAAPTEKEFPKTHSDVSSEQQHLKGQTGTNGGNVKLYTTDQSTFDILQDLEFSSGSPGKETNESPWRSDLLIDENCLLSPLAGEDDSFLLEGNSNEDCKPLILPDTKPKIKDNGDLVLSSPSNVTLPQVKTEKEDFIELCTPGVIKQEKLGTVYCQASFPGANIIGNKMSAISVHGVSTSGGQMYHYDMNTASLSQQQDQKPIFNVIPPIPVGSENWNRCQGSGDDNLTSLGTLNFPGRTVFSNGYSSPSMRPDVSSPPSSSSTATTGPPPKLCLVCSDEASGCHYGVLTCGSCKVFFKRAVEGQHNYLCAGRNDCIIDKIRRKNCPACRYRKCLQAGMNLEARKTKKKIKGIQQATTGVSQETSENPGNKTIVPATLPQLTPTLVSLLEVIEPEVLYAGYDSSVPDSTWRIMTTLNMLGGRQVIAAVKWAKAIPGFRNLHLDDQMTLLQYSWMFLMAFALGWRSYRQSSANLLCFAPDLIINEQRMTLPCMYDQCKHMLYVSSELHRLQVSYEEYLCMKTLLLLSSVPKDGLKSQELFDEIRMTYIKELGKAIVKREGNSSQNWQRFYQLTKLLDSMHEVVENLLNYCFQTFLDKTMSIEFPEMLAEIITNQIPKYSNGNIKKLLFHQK
# Method in brief: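 Agonist-mode qHTS: GRE-driven beta-lactamase in HeLa cells exposed 18 h to titrated compounds (up to 92 uM), then CCF4 ratio read after 2 h at RT; Hill-fitted EC50, efficacy relative to 0.1 uM dexamethasone.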
# [20] = qHTS assay for small molecule agonists of the antioxidant response element (ARE) signaling pathway measured by Nrf2-dependant transcriptional activity (AID 720636; active means well fitted curve in the direction sought with a large enough effect in the repeat runs; an effect the other way counts as inactive or inconclusive; further: potency means the concentration at half of the fitted maximal effect;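 on activation: HepG2 cells with an ARE-driven luciferase reporter; % of control where 0% means no effect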)
# Method in brief: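 HepG2 ARE-luc reporter line, 1% dialyzed FBS; 6 hr attachment at 37 C, compound pinned in, 16 hr at 37 C/5% CO2; ONE-Glo, 30 min RT, luminescence read.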
smiles,measurement,setting,value
CC1(C(=O)Nc2ccc(O)c(Cl)c2Cl)CCCCC1,Potency,[1],inactive
same,outcome,[2],inactive
same,max response,[3],11.8%
same,Potency,[4],inactive
same,outcome,[5],inactive
same,max response,[6],-10.8%
same,Potency,[7],inactive
same,Potency,[8],inactive
same,max response,[9],-23.6%
same,max response,[10],-4.55% (inactive)
same,activity change % (negative = inhibition),[11],15.7% (inactive)
same,activation,[12],0.744% (inactive)
same,activation,[13],0.158% (inactive)
same,max response,[14],3.06% (inactive)
same,max response,[15],4.3% (inactive)
same,max response,[16],-8.66% (inactive)
same,Potency,[17],inactive
CCOC(=O)C(C)Oc1ccc(Oc2cnc3cc(Cl)ccc3n2)cc1 (configuration not stated),activation,[18],-3.91% (inactive)
COC(=O)c1ccc(C=O)cc1,activation,[18],0.0505% (inactive) and 0.394% (inactive)
CC(C)=CCC/C(C)=C\CO,activation,[18],-0.74% (inactive)
C=CC(=O)OCCCC,activation,[18],-3.45% (inactive)
CCOP(=S)(OCC)SCn1nnc2ccccc2c1=O,activation,[18],3.29% (inactive)
same,activation,[19],9.79% (inactive)
same,outcome,[2],inactive
same,max response,[3],7.16%
same,Potency,[4],inactive
same,outcome,[5],inactive
same,Potency,[8],inactive
same,max response,[9],30.8%
same,Potency,[10],39.8 µM (active)
same,activity change % (negative = inhibition),[11],-2.51% (inactive)
same,activation,[12],-3.08% (inactive)
same,activation,[13],6.1% (inactive)
same,max response,[14],-0.264% (inactive)
same,Potency,[20],inactive
same,max response,[15],-19.9% (inactive)
same,Potency,[17],inactive
CC/C=C/C/C=C/C/C=C/CCCCCCCC(=O)OCC,activation,[18],1.74% (inactive)
CCOP(=S)(NC(C)C)Oc1ccccc1C(=O)OC(C)C (configuration not stated),activation,[18],8.84% (inactive)
same,activation,[19],-0.106% (inactive)
same,max response,[3],-3.59%
same,Potency,[4],inactive
same,outcome,[5],inactive
same,max response,[9],-9.07%
same,max response,[10],-31.4% (inactive)
same,activity change % (negative = inhibition),[11],1.38% (inactive)
same,activation,[13],4.48% (inactive)
same,max response,[14],-0.429% (inactive)
same,max response,[15],-14.9% (inactive)
same,max response,[16],-18.9% (inactive)
same,Potency,[17],inactive
NC(=S)NNC(N)=S,activation,[18],0.327% (inactive) and 1.24% (inactive)
CCCCNS(=O)(=O)c1ccccc1,activation,[18],2.61% (inactive)
C1CC[CH]([Sn]([CH]2CCCCC2)[CH]2CCCCC2)CC1,activation,[18],0.852% (inactive)
same,activation,[19],-10.4% (inactive)
same,Potency,[8],inactive
same,activation,[13],3.62% (inactive)
same,max response,[14],-0.731% (inactive)
same,Potency,[20],13.7 µM (active)
same,Potency,[16],31.6 µM (active)
CCC(C)c1ccc(O)cc1 (configuration not stated),activation,[18],-4.25% (inactive)
same,activation,[19],2.12% (inactive)
same,max response,[6],-6.05%
same,Potency,[7],inactive
same,max response,[9],-3.19%
same,max response,[10],-17.8% (inactive)
same,activity change % (negative = inhibition),[11],6.18% (inactive)
same,activation,[12],-0.802% (inactive)
same,max response,[14],-0.201% (inactive)
same,Potency,[20],inactive
same,max response,[15],-2.59% (inactive)
same,max response,[16],-7.5% (inactive)
same,Potency,[17],inactive
Cc1ccc(O)c(N)c1,activation,[18],-0.664% (inactive)
N=C1C=CC(=C(c2ccc(N)cc2)c2ccc(N)cc2)C=C1,activation,[18],3.86% (inactive)
CCC(C)c1cc([N+](=O)[O-])cc([N+](=O)[O-])c1O (configuration not stated),activation,[18],4.38% (inactive)
same,activation,[19],-12.7% (inactive)
same,max response,[3],0.93%
same,Potency,[4],inactive
same,max response,[9],-3.63%
same,max response,[10],15.9% (inactive)
same,activity change % (negative = inhibition),[11],-14.7% (inactive)
same,activation,[12],-0.876% (inactive)
same,activation,[13],6.77% (inactive)
same,max response,[14],-1.93% (inactive)
same,Potency,[20],inactive
same,Potency,[17],inactive
